# Screens: PubChem, several laboratories
# Anthrax LF inh2: blocks Bacillus anthracis lethal factor protease. P15917. multiplex microsphere protease cleavage assay, LF. inhibition, % at 10 µM. 360,000 compounds, 0.12% hits. AID 588501; further: plate controls were buffer without enzyme for full effect and enzyme alone for no effect
# PriA SSB inh: K. pneumoniae PriA-SSBct interaction inhibition; 430,000 compounds, 0.6% hits; AlphaScreen SSBct-PriA binding, biotinylated peptide; inhibition, % at 33 µM; in the data active means inhibition mostly above about 37%, no sharp cut-off; inactive means mostly below about 20%;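 further: plate controls were negative control peptide for no effect and reference peptide for full effect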
# Autofluor counter: compound fluorescence in toxin protease inhibitor counterscreen | 360,000 compounds, 3.1% hits | fluorescence intensity (no concentration beside the values) | compound autofluorescence counterscreen, microsphere flow cytometry; hits give high values; in the data active means fluorescence intensity above about 16000; inconclusive means no clear call, values can overlap the other calls
# BoNT F protease: blocks Botulinum neurotoxin F light chain protease; 360,000 compounds, 0.22% hits; Multiplex microsphere protease cleavage assay, flow cytometry; inhibition, % at 10 µM; in the data active means inhibition above about 35%, passing the limit was not always enough; inconclusive means no clear call, values can overlap the other calls; further: plate controls were buffer without enzyme for full effect and enzyme alone for no effect
# BoNT A protease: blocks Botulinum neurotoxin A light chain protease; multiplex microsphere protease substrate cleavage, flow cytometry; inhibition, % at 10 µM; 360,000 compounds, 0.17% hits; AID 588499; further: plate controls were buffer without enzyme for full effect and enzyme alone for no effect
# An asterisk follows results filed as active; i = inactive; ? = inconclusive; . = no result given; ! = a repeat was not active. An excerpt weighted towards active compounds, which were near 3.1% of everything screened. Unless noted, no stated cut-off is given here; in the data, active means inhibition above about 30%; inconclusive means no clear call, values can overlap the other calls; inactive means below that.
SMILES,Anthrax LF inh2,PriA SSB inh,Autofluor counter,BoNT F protease,BoNT A protease
CCc1ccc(OCCNC(=O)c2ccc(S(=O)(=O)N(C)C)cc2)cc1,-2,-1,22522*,0,0
C[C@H](NC(=O)c1ccco1)C(=O)Nc1nc(-c2ccccn2)cs1,1,53*,3764,0,-1
CCOC(=O)C1=C(CC)OC(N)=C(C#N)C1c1cc(OC)ccc1OC (stereo not given),0,-2,21578*,-8,?
CCc1ccc(N2CSC3=C(C#N)C(c4cccs4)CC(=O)N3C2)cc1 (stereo not given),-2,10,25679*,-4,-5
COc1ccc2c(c1)/C(=C/c1cnc[nH]1)C(=O)N2,-12,-1,6058,2,0
Cc1nc(-c2cccc(F)c2)sc1CCNC(=O)Nc1ccccc1C(F)(F)F,.,-8,.,.,.
COc1ccc(CNC(=O)Cc2c[nH]c3ccccc23)cc1OC,7,8,4107,-6,-3
Cc1nc2nc(C)c(CCC(=O)NC(C)c3ccc4c(c3)OCCO4)c(C)n2n1 (stereo not given),2,-24,3157,0,0
O=C(NCCc1ccccc1)NC(Cc1ccccc1)C(=O)O (stereo not given),-15,-8,3046,-2,2
CCCCN(CC)Cc1ccc(CNC(=O)Nc2ccc(OCC)cc2)o1,-1,-9,20423*,1,1
COc1ccc(CCNC(=O)CSc2ncc(-c3ccc(Cl)cc3)n2C)cc1,.,-10,.,.,.
Cc1cc2cc(C(c3nnnn3C(C)(C)C)N(Cc3ccco3)CC3CCCO3)c(=O)[nH]c2cc1C (stereo not given),-3,-3,9489,-3,-1
Nc1ccccc1Nc1cc(-c2ccccc2)nn1-c1cccc(Cl)c1,-3,59*,2127,-15,-1
Cc1cc(=O)[nH]c(SCC(=O)Nc2ccccc2C#N)c1C#N,-1,-12,21510*,6,3
COc1cc(/C=N/NC(=O)c2ccccc2F)ccc1Oc1ccc([N+](=O)[O-])cn1,.,i,.,.,.
CCc1c(C)nc(N)n2c(SCC(=O)Nc3ccccc3OC)nnc12,0,-2,23325*,-1,-1
Cc1ccc(C(=O)N(CN2CCCC2=O)c2ccccc2)cc1C,0,8,14958,2,3
COc1ccccc1Oc1coc2cc(OCC(N)=O)ccc2c1=O,19,-3,3638,41*,0
CC1=C(C#N)C(NC(=O)C(C)(C)C)(C(F)(F)F)C(=O)N1 (stereo not given),-1,-2,21687*,-4,-2
O=C(CN1C(=O)c2ccccc2C1=O)N1CCN(CCN2C(=O)c3cccc4cccc(c34)C2=O)CC1,.,-16,.,.,.
CCCCCCCCn1c(NS(=O)(=O)c2ccccc2)c(S(=O)(=O)c2ccccc2)c2nc3ccccc3nc21,.,60*,.,.,.
O=C(COc1ccccc1F)NC1CCN(Cc2ccccc2)CC1,-3,-18,20185*,-4,-2
C/C(=N\OC(=O)c1ccc(F)cc1)c1nccs1,-4,.,23617*,-2,0
CCOCCn1c(=NC(=O)Cc2ccc(C)c(C)c2)sc2cc(F)cc(F)c21,.,-7,.,.,.
CN(C)CCCN(C(=O)c1ccc(S(=O)(=O)N(C)Cc2ccccc2)cc1)c1nc2c(F)cccc2s1,-4,39*!,6281,-2,-1
SMILES,Anthrax LF inh2,PriA SSB inh,Autofluor counter,BoNT F protease,BoNT A protease
O=c1c2c3c(nn2cnn1CC1COc2ccccc2O1)CCCC3 (stereo not given),.,-20,.,.,.
CC(=O)OC(C)(C)C(=O)N1CCCC(Cc2nc(-c3cnccn3)no2)C1 (stereo not given),.,-10,.,.,.
Cc1cc2c(c(=O)n1CCN(C)C)C(c1ccc(Cl)cc1)C(C#N)=C(N)O2 (stereo not given),-2,-18,24829*,-7,?
C/C(N)=C(/C#N)C(=O)CSc1nc2ccc(C)cc2[nH]1,-2,-16,16421*,1,0
COc1ccc(OCC(=O)OCCN2C(=O)c3ccccc3C2=O)cc1,-1,-16,20429*,7,4
O=C(Nc1cccc(OC(F)(F)F)c1)c1ccc(Br)o1,-3,-13,16998*,-2,-2
CC(C)OC(=O)c1cc(C(=O)c2cc(Cl)ccc2O)coc1=N,0,-8,5449,3,1
Cc1cccc(C)c1N1CCN(c2nc(N(C)C)oc(=O)c2C#N)CC1,1,-10,23077*,2,0
CCOc1cc(CNC)ccc1OCC(=O)NC(C)(C)C,1,-10,2592,-1,0
O=[N+]([O-])c1ccc(/C=N/n2cnc3ccccc32)s1,12,.,9692,16,15
N#CC(c1ccc(Cl)cc1)N1CCOCC1 (stereo not given),0,-13,3401,3,-2
O=C(NCc1cc(-c2ccc3c(c2)OCO3)on1)C1CC1,.,-5,.,.,.
O=C(Nc1ccc(-c2cnc3n2CCC3)cc1)c1ccccc1Cl,.,2,.,.,.
O=C(NC(=S)Nc1ccc(N2CCCC2)cc1)c1ccccc1[N+](=O)[O-],-2,42,1967,0,0
COc1ccc(C2NC(=O)NC(O)(C(F)(F)F)C2C(=O)c2ccccc2)cc1OC (stereo not given),2,-20,?,-8,0
COc1cc2cc(C(c3nnnn3C3CCCC3)N3CCc4ccccc43)c(=O)[nH]c2cc1OC (stereo not given),0,1,19430*,5,6
CCOC(=O)N1CCN(C(=O)CSc2ccccc2)CC1,-1,-27,23877*,-4,-1
CN(C)c1ccc(NC(=O)c2sc(SCC(=O)Nc3nccs3)nc2N)cc1,-3,48,23476*,-5,-1
Cn1nc(CN(C(=O)c2ccccc2Br)C2CCCC2)cc1C1CC1,.,-7,.,.,.
COc1ccc(NC(=O)N2CCN(S(C)(=O)=O)CC2)cc1OC,-1,-19,22966*,-2,-1
O=C(Nc1nc(-c2ccccc2)cs1)c1cccc(S(=O)(=O)N2CCOCC2)c1,.,13,.,.,.
C=CCN1C(=O)C(C)(C)COc2ccc(NC(=O)Cc3ccc(OC)c(OC)c3)cc21,.,11,.,.,.
O=C(Nc1nc(-c2ccccn2)cs1)c1ccno1,.,125*,.,.,.
CCC(=O)NC(=Nc1nc(C)cc(C)n1)Nc1cccc(OC)c1,.,-1,.,.,.
CC1CCCN(C(=O)CCS(=O)(=O)Cc2ccccc2)C1 (stereo not given),-3,-13,16402*,2,0
SMILES,Anthrax LF inh2,PriA SSB inh,Autofluor counter,BoNT F protease,BoNT A protease
Cc1cc(NC(=O)CSc2nc3ccsc3c(=O)n2CCCCC(=O)O)no1,-2,0,16845*,0,-1
CCOc1ccc(N/C=C/C(=O)c2ccc(OC)c(OC)c2)cc1,6,-11,4246,-28,-7
O=S(=O)(c1cc(Cl)ccc1Br)N1CCCCC1,-6,-16,21533*,4,4
CCOC(=O)N1CCC(NC(=O)C2CCN(C(=O)N3CC(C)Oc4ccc(C)cc43)CC2)CC1 (stereo not given),0,-10,9229,-3,0
CC(C)C(O)P(=O)(OCc1ccccc1)c1ccc(N(C)C)cc1 (stereo not given),-4,5,20468*,-3,-2
CCOCC(=O)Nc1nc2ccc(OCC)cc2s1,0,-6,3790,12,1
CS(=O)(=O)c1ccc(Nc2nc(CC(=O)O)cs2)cc1,.,17,.,.,.
